High-throughput results: PubChem, National Center for Advancing Translational Sciences (NCATS)
This is a sample that favours compounds with a hit; in the whole collection about 10% have one here.
KB-V1 MDR tox = KB-V1 MDR subline cytotoxicity; KB-V1 MDR cells viability, CellTiter-Glo, 72 h; 400,000 tested, 3.4% active; Potency, µM (top dose mostly 46.1 µM), most hits filed as cytotoxic; note: % is set by controls: 0 for no effect and ±100 for the full control effect; nearly all actives have a fitted effect of over 60% in size
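Drug-selected KB-V1 cells, grown in DMEM lacking phenol red with 10% FBS, receive compound titrations; after three days at 37 degrees C, surviving cell ATP is quantified by CellTiter-Glo luminescence and responses normalized and curve-fitted.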
SW480 rereplic = DNA re-replication induction in SW480 cells; SW480 DNA re-replication, Hoechst DNA content imaging, 48 h; 340,000 tested, 1.8% active; AID 624297; Potency, µM (titrated, usually from 46.1 µM), for inactives: at the top dose re-replication activation, most hits filed as activators; note: % of control where 0% means no effect; nearly all actives have a fitted effect of over 55% in size
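Per well, 250 cells were exposed to pinned compound for 48 hr. Nuclear DNA was visualised with Hoechst (40 min, 37 C) and total object intensity recorded by fluorescence scanning.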
MCF10A rereplic = inducers of DNA re-replication in MCF 10A breast cells; MCF 10A DNA re-replication, Hoechst nuclear intensity, 48 h; Potency, µM (titrated, usually from 46.1 µM), for inactives: at the top dose activity, positive = re-replication, usual class: activators; 350,000 tested, 2.9% active; note: % of control where 0% means no effect; nearly all actives have a fitted effect of over 50% in size
KB-3-1 tox = KB-3-1 parental cell cytotoxicity | AID 1347075 | Potency, µM (top dose mostly 46.1 µM), hits mostly cytotoxic | 400,000 tested, 1.4% active | KB-3-1 viability, CellTiter-Glo ATP luminescence, 72 h; note: % is set by controls: 0 for no effect and ±100 for the full control effect; nearly all actives have a fitted effect of over 60% in size
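KB-3-1 cells, DMEM (no phenol red) + 10% FBS; compound by pin transfer, 72 h, 37 °C. Readout: CellTiter-Glo luminescence after 10 min. Data normalized, curve-fitted.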
RORgamma inh = inhibitors of mouse ROR gamma transcriptional activity. P51450. Drosophila S2 Gal4-RORgamma UAS-luciferase reporter, 20 h. Potency, µM (top dose mostly 53.6 µM), without a hit: top-dose activity change, negative = inhibition, most hits filed as inhibitors. 310,000 tested, 5.4% active. AID 2551; note: % is set by controls: 0 for no effect and ±100 for the full control effect; nearly all actives have a fitted effect of over 60% in size
Target sequence (P51450 whole entry, looked up, the tested form may be a part): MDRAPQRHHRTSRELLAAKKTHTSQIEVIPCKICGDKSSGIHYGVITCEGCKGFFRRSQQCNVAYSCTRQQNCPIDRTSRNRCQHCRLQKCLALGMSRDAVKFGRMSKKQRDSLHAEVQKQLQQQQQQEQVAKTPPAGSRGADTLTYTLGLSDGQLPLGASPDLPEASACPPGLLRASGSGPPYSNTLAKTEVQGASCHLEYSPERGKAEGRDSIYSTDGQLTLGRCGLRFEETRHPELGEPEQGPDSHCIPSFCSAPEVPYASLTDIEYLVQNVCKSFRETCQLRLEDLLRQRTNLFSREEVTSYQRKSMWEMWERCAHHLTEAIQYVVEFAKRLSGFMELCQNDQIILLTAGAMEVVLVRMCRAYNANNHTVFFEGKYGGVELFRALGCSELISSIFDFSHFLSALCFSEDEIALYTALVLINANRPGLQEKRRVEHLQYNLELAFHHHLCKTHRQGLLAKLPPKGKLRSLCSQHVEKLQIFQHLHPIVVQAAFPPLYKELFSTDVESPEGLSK
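Read-out: Photinus luciferase luminescence; inhibitors lower reporter signal. Insect Schneider cells with Gal4-ROR gamma fusion under metallothionein promoter, UAS reporter; 700 uM final copper sulfate induction, 20 hr, ambient temperature.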
VP16 counter = counter-screen for ROR gamma inhibitors: Gal4-VP16 reporter; Drosophila S2 Gal4-VP16 UAS-luciferase, luminescence, 20 h; Potency, µM (top dose mostly 53.6 µM), without a hit: at the top dose activity, negative = inhibition, actives largely listed as inhibitors; 310,000 tested, 3.5% active; AID 2546;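 note: Gal4-VP16 expression switched on by copper sulfate through the metallothionein promoter; % is set by controls: 0 for no effect and ±100 for the full control effect; nearly all actives have a fitted effect of over 50% in size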
* = called active by the depositor; i = inactive; ? = inconclusive; nt = no result shown; ! = not confirmed by another sample; [ ] = remark or other dose. Calls come from the whole dose curve; as a rule, active = well fitted curve in the direction sought with a large enough effect; inconclusive = small, poorly fitted or top-dose-only effect, or another doubt; inactive = no such curve, though single readings can be large; an effect the other way counts as inactive or inconclusive. Potency is the fitted concentration of half-maximal effect.

SMILES	KB-V1 MDR tox	SW480 rereplic	MCF10A rereplic	KB-3-1 tox	RORgamma inh	VP16 counter
COc1ccc(C(C)=O)cc1CSc1nnc(Nc2ccc(C)cc2)s1	?	1.3%	5.6%	?	19.8%	?
CCc1cc(C(=O)NC2CCCc3c2cnn3-c2ccc(F)cc2F)no1 (configuration not stated)	?	nt	nt	14.6µM*	nt	nt
Cc1ccc(Nc2nc(-c3c(C)nc4ccccn34)cs2)cc1	0.164µM*	?	?	0.0206µM*	10µM*	?
Cc1cn([C@H]2C[C@H](O)[C@@H](CCC(=O)NCCc3ccc4ccccc4c3)O2)c(=O)[nH]c1=O	i	nt	nt	i	nt	nt
COc1ccc(/C=N/NC(N)=S)cc1	?	0.6%	?	i	11.2µM*	?
CC(C)CN1CCC(=O)N([C@H](CSc2ccccc2)Cc2ccccc2)CC1	13µM*!	?	?	?	-1.8%	-13.3%
S=c1[nH]nc(-c2ccco2)n1/N=C/c1ccc(Cl)c(Cl)c1	i	0.9%	?	i	5.62µM*	5.62µM*
Cc1cc(N2CCN(C)CC2)nc2ccc(NC(=O)c3ccc4c(c3)OCO4)cc12	i	26.8%	?	7.31µM*	2.3%	9.1%
Cc1ccc2nc(-c3ccc(NC(=O)Cc4ccccc4)cc3)sc2c1	i	nt	nt	i	nt	nt
CC(=O)O[C@@]12CO[C@@H]1C[C@H](O)[C@@]1(C)C(=O)[C@H](O)C3=C(C)[C@@H](OC(=O)C(O)[C@@H](NC(=O)OC(C)(C)C)c4ccccc4)C[C@@](O)([C@@H](OC(=O)c4ccccc4)[C@H]21)C3(C)C (some centres not stated)	nt	0.0075µM*	?	nt	?	-23.7%
CC(C)NC(=O)CC(c1ccccc1)c1cc(Br)ccc1O (configuration not stated)	i	?	-1.7%	i	19.6%	-9.3%
Fc1ccc2c(c1)C(c1ccncc1)=NNC(c1ccccc1)=N2	i	-3.2%	-4.1%	i	10µM*	?
COC(=O)C[C@H]1C[C@H]2c3cc(NS(=O)(=O)c4cccc(OC)c4)ccc3O[C@H]2[C@@H](CO)O1	i	nt	nt	i	nt	nt
CCCCCCSc1ccc([C@H]2N[C@@](Cc3ccccc3)(C(=O)OC)[C@H]3C(=O)N(C)C(=O)[C@@H]23)cc1	16.4µM*	-8.6%[9.22 µM]	5.2%	?	nt	nt
COc1cc(NC(=O)CNS(=O)(=O)c2cccs2)cc(OC)c1OC	?	nt	nt	i	nt	nt
CCOc1ccccc1-c1nc(C(N)=O)c2c(n1)n(-c1ccc3c(c1)OCO3)c(=O)n2C	i	nt	nt	i	nt	nt
O=C(O)COc1ccc(/C=N/n2cnc3scc(-c4cccs4)c3c2=O)cc1	i	5.0%	6.5%	i	-5.1%	-5.7%
O=C(N/N=C/c1sc(N2CCCCC2)nc1-c1cccs1)C1CC1	i	?	?	i	7.08µM*	?
CCC(Cc1ccccc1)NS(=O)(=O)c1c(C)nc2sccn2c1=O (configuration not stated)	i	-2.2%	1.9%	i	-5.8%	0.2%
CC(=O)N1CCN(Cc2nc(C(c3ccccc3)c3ccccc3)no2)CC1	i	0.1%	-11.3%	i	18.9%	4.9%
COc1cc2c(cc1OC)C1O[C@](c3ccsc3)(C2)Oc2c1c(=O)oc1ccc(F)cc21	nt	nt	nt	nt	29.7%[10 µM]	-22.7%[10 µM]
Cc1ccc([N+](=O)[O-])cc1N=Nc1c(C)[nH]n(C(N)=S)c1=O	i	-16.9%	0.7%	i	7.08µM*	10µM*
O=C1NC(=S)S/C1=C/c1ccc(N2CCOCC2)o1	i	?	?	i	0.9%	?
Cc1ccc(S(=O)(=O)N2CCn3cccc3C2C)cc1 (configuration not stated)	13µM*	2.2%	?	i	nt	nt
CCOC(=O)n1c2ccccc2c(=O)n1CCO	i	nt	nt	i	nt	nt
SMILES	KB-V1 MDR tox	SW480 rereplic	MCF10A rereplic	KB-3-1 tox	RORgamma inh	VP16 counter
COc1cc(C(=O)NC2CCN(C)CC2)ccc1Nc1ncc2c(n1)N(CCc1ccccc1)CCC(=O)N2C	i	0.206µM*	9.2µM*	?	nt	nt
N#CCCn1cc(/C=N/O)c(-c2ccccc2)n1	i	0.6%	2.3%	i	-15.4%	-8.6%
CCCS(=O)(=O)NC(=O)C1(C)CCCN(C(=O)c2ccc3ccccc3n2)C1 (configuration not stated)	i	nt	nt	i	nt	nt
Cc1nc(-n2nnc3ccccc32)c2c3c(sc2n1)CCCC3	13µM*	-0.1%	?	?	-17.5%	-12.1%
CC1(C)CC(NC(=S)NCc2ccco2)CC(C)(C)N1	i	-6.2%	6.8%	i	0.8%	-7.7%
Cc1cc(NC(=S)N(CCCN2CCN(C)CC2)Cc2ccco2)ccc1Cl	?	-1.2%	4.3%	i	?	8.0%
COc1ccc2sc(N(Cc3cccnc3)C(=O)c3cccs3)nc2c1	?	nt	nt	16.4µM*	nt	nt
Cc1ccc(-n2c(C)nc3c(cnn3-c3ccccc3)c2=O)cc1	16.4µM*	nt	nt	?	nt	nt
Cc1cc2ccccc2n2c(SCC(=O)Nc3cccc(C(F)(F)F)c3)nnc12	i	nt	nt	i	nt	nt
C/C(=N\NC(=O)CSc1nc2ccccc2o1)c1ccc(O)cc1	i	-3.2%	-0.6%	i	11.2µM*	2.8%
COc1ccc(NC(=O)C(NS(=O)(=O)c2cccc3nsnc23)c2ccccc2)cc1 (configuration not stated)	i	nt	nt	i	nt	nt
NC1=NC2(CCCCC2)N=C(Nc2ccc(Br)cc2)N1	i	-49.7%	12.0%	23.1µM*	7.1%	-15.6%
CCCn1c(=O)c(C(=O)Nc2ncccc2O)c(O)c2ccccc21	?	-2.3%	7.3%	i	-31.7%	-0.9%
Cc1cccc(-c2nc3c4c(-c5ccccc5)c(-c5ccccc5)oc4ncn3n2)c1	i	nt	nt	i	nt	nt
COc1ccccc1/C=C1\C=Cc2ccccc21	i	nt	nt	i	nt	nt
Cc1ccc2ccccc2c1C(O)c1ncc(-c2ccc(F)cc2)[nH]1 (configuration not stated)	i	nt	nt	i	nt	nt
COc1ccc(CNC(=O)C2CCN(S(=O)(=O)Cc3ccccc3)CC2)cc1	i	nt	nt	i	nt	nt
COCCN=c1scc(-c2cccs2)n1/N=C/c1ccc(O)c(O)c1O	?	-9.7%	?	?	-94.5%	?
